CHO-K1 Ca antag: counter-screen for M1 antagonists: effect in parental CHO-K1 cells; ATP-induced calcium, Fluo-8 fluorescence; inhibition, % at 3 µM; 360,000 tested, 0.6% active; AID 602250;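 active = inhibition above a per-plate cutoff, the plate's mean sample inhibition plus 3 SD, cut at about 24% in these data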;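 also: 0% = DMSO plus EC80 ATP and 100% = DMSO alone without ATP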
M1 antag: antagonists of human M1 muscarinic receptor | P11229 | CHO-K1 hM1, Fluo-8 calcium fluorescence, ACh EC80 antagonist | inhibition, % at 3 µM | 360,000 tested, 1.3% active;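 active = percent inhibition above its own plate's cutoff, namely the mean of that plate's compound wells plus 3 SD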;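 also: peak over basal fluorescence ratio during 140 s after agonist addition; 0% = ACh EC80 plus DMSO and 100% = DMSO alone without agonist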
Target sequence (P11229 whole entry, looked up): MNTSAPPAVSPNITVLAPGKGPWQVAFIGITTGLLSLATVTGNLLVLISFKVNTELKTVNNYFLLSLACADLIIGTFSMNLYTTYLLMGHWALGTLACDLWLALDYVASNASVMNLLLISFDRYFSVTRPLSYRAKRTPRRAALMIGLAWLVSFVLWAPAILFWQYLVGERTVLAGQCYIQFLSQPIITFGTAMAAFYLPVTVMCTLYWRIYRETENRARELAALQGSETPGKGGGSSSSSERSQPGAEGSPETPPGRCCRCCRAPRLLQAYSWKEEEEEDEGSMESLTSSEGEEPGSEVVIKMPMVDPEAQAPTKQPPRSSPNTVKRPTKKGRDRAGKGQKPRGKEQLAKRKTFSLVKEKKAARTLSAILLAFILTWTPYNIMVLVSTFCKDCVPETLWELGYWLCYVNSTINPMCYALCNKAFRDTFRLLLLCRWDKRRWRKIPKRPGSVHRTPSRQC
M1 ag: agonists of human M1 muscarinic receptor; 360,000 tested, 0.33% active; CHO-K1 hM1, Fluo-8 calcium fluorescence, agonist mode; 0% DMSO, 100% acetylcholine EC100; P11229; activation, % at 3 µM;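 active = activation above the run's mean compound activation plus 3 SD, cut at about 16% in these data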;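 also: peak over basal fluorescence ratio within a 140 s kinetic read after compound addition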
CHO-K1 Ca ag: M1 agonist counterscreen hit in parental CHO-K1 cells; 360,000 tested, 0.48% active; AID 602248; activation, % at 3 µM; Fluo-8 calcium fluorescence; scaled to maximal ATP response, vehicle zero; in the data active = activation above about 15%;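 also: untransfected CHO-K1 host cells lacking M1 receptor as counterscreen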
CHRM1 PAM: human CHRM1 positive allosteric modulation | P11229 | CHO-K1 hM1, Fluo-8 calcium fluorescence, ACh EC20; 0% = ACh EC20, 100% = maximal ACh | activation, % at 3 µM | 360,000 tested, 0.088% active; in the data active = activation above about 19%, passing the limit was not always enough
M1 PAM parental: counter-screen for M1 PAMs: effect in parental CHO-K1 cells; 360,000 tested, 0.02% active; ATP EC20, Fluo-8 calcium fluorescence; 0% at ATP EC20, 100% at ATP max; activation, % at 3 µM; AID 602247;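 active = activation above the run cutoff, the mean activation of all test compounds plus 3 SD, cut at about 40% in these data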;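 also: peak over basal fluorescence ratio in a 140 s read after ATP addition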
Numbers without * were called inactive. This is a sample that favours compounds with a hit; in the whole collection about 2.4% have one here.

SMILES | CHO-K1 Ca antag | M1 antag | M1 ag | CHO-K1 Ca ag | CHRM1 PAM | M1 PAM parental
O=[N+]([O-])c1cc(-c2cccnc2)n[nH]1 | -19 | -14 | -1 | 1 | 10 | 17
OC(CC#CCN1CCCCC1)(c1ccccc1)c1ccccc1 | -8 | 97* | -7 | 2 | -29 | 13
COc1ccccc1/C=C/C(=O)Nc1nc(N)n(-c2ccccc2)n1 | -3 | -4 | -3 | 1 | 2 | 5
O=C1c2ccccc2C(=O)N1CCSC(=S)N1CCOCC1 | -16 | -13 | -4 | 0 | 5 | 8
O=[N+]([O-])c1ccc(N/N=C/c2c[nH]c3ccccc23)cc1 | 26* | 34* | 14 | 15* | -7 | -8
CCCN(CCC)C(=O)CC(c1ccccc1)c1ccc(C)cc1O (stereo not given) | -17 | 1 | -10 | -1 | -2 | 6
Cc1ccc(NC(=O)CSC2=NN3CCCC(=O)N=C3S2)cc1Cl | 2 | 7 | -3 | 16* | -7 | 12
CC1CCN(CCCCOc2ccccc2Br)CC1 | -6 | 10 | -10 | 1 | -12 | 20
CC(C)c1cccc(C(C)C)c1OCCCCN1CCCC1 | -17 | 33* | -8 | 1 | -27 | 26
Cn1c2ccccc2c2cc(/C=N/NC(=O)c3cc(O)cc(O)c3)ccc21 | 1 | 8 | -1 | -1 | 0 | -8
COc1ccccc1CN1CCC(CNS(=O)(=O)c2cc(-c3onc(C)c3C)ccc2OC)CC1 | 11 | 102* | -13 | 1 | -42 | -7
CCN(CCCC(=O)c1ccc(F)cc1)CCc1ccccc1 | 0 | 59* | -10 | 1 | -26 | 1
CCOC(=O)CN1C(=O)NC(C)(c2ccc(OC(F)F)cc2)C1=O (stereo not given) | -13 | -4 | 3 | 3 | 1 | 16
Cc1ccc(NS(=O)(=O)c2ccc(C(=O)NCc3ccc(S(N)(=O)=O)cc3)cc2)cc1 | -17 | -13 | -4 | 1 | 3 | 15
O=C(CSc1n[nH]c(=O)n1C1CC1)c1ccc(F)cc1 | 5 | -14 | -2 | 1 | 10 | 2
O=C(O)c1ccccc1-c1nnc2c(Cl)cc(C(F)(F)F)cn12 | 12 | 95* | 0 | 0 | 5 | -2
Cc1cc(Cl)c(S(=O)(=O)N2CCN(c3ccccn3)CC2)cc1OCC(=O)NC1CCCCC1 | 1 | 26* | -1 | 11 | -13 | -11
Cc1ccc(S(=O)(=O)NCC(=O)NCC(=O)N(C)Cc2ccc3ccccc3c2)cc1C | 0 | 12 | -6 | 4 | -4 | -19
CN(C(=O)c1ccccc1OCc1ccc(Cl)cc1)c1ccccc1 | 1 | 75* | -6 | 0 | -23 | 16
O=C(CN1CCN(CC(=O)c2ccc(Cl)cc2)CC1)c1ccc(Cl)cc1 | -13 | -6 | -2 | 1 | 0 | 8
CCc1ccc(C(=O)CN2CCSC2=N)cc1 | 13 | 1 | -3 | 0 | 0 | -10
Cc1ccc(S(=O)(=O)N2CCN(C(=O)COC(=O)c3ccc(O)cc3)CC2)c(C)c1 | 27* | 30* | 0 | 1 | -12 | -20
CN(C)/C=C1\C=C2C(=O)c3ccccc3N2C1=O | 41* | 34 | 141* | 165* | -17 | -19
CC(Oc1ccc(Cl)cc1)C(=O)NNC(=S)NC(=O)c1ccco1 (stereo not given) | -3 | -2 | 51* | 32* | -10 | 6
O=C(Nc1cccc2cccnc12)c1ccc2sc([C@@H]3O[C@H](CO)[C@H](O)[C@H](O)[C@H]3O)nc2c1 | -14 | -23 | -2 | 1 | 16 | 26
SMILES | CHO-K1 Ca antag | M1 antag | M1 ag | CHO-K1 Ca ag | CHRM1 PAM | M1 PAM parental
CSc1nc(N)c(C(=O)N(c2ccccc2)c2ccccc2)s1 | -14 | -12 | -7 | 0 | 7 | 3
Cc1nc2c(OCC(=O)c3ccc(F)cc3)cccn2c1N(C)Cc1cccs1 | -10 | -13 | -6 | 1 | 0 | 17
O=C1CC(N2CCN(C3CC(=O)N(CCc4ccccc4)C3=O)CC2)C(=O)N1CCc1ccccc1 (stereo not given) | -1 | 0 | -3 | 2 | 0 | -8
COc1ccc(-n2nc(C(=O)NCC(=O)NCCCN3CCC(C)CC3)c3ccccc3c2=O)cc1Cl | -11 | 4 | -11 | -1 | -7 | 14
CCOC(=O)CNC(=O)CNC(=O)c1nn(-c2ccc(OC)c(Cl)c2)c(=O)c2ccccc12 | 26* | 7 | -1 | 2 | 3 | -9
COc1ccc(CCNC(=S)N2CCC(C(=O)c3ccc(F)cc3)CC2)cc1OC | -4 | 2 | -1 | 15* | 0 | 9
O=C(CCC1CCCC1)NCc1cccs1 | 2 | 4 | -5 | 0 | -4 | -3
CCC(C)[C@H]1CN=C(N)N1CCc1cccc2ccccc12 (stereo not given in full) | -5 | 38* | -14 | 0 | -28 | -5
Cc1cc2nc(C)c(=O)n(C)c2cc1C | -1 | -13 | -6 | 0 | 10 | 2
Cc1ccc(S(=O)(=O)N(CC(=O)Nc2ccccc2C(=O)O)c2ccccc2)cc1 | 14 | 2 | -9 | 16* | 9 | -3
O=C(Nc1ccccc1N1CCOCC1)c1ccccc1NS(=O)(=O)c1ccc(F)c(F)c1 | 24* | -13 | 14 | 9 | -1 | -6
Cc1ccccc1C1c2[nH]c3ccccc3c2CCN1Cc1cccn1-c1ncccn1 (stereo not given) | -4 | 66* | -6 | 0 | -26 | -14
CCN1CCN(C2CCCCC2NS(=O)(=O)c2ccccc2)CC1 (stereo not given) | -4 | 34* | -5 | 0 | -15 | -6
O=C(CN1CCN(c2ccccc2O)CC1)Nc1ccccc1C(=O)NCCc1ccccc1 | 3 | 29 | -2 | 7 | -12 | -3
c1ccc(CN2CCCC3(CCCN(Cc4nc(COc5ccccc5)no4)C3)C2)cc1 (stereo not given) | -12 | 60* | -10 | 0 | -28 | 25
COc1cccc(N2CCN(C(=S)Nc3ccccc3OC)CC2)c1 | -8 | -6 | -4 | 0 | 10 | 10
CCN(CC)CCNC(=O)c1ccc(NC(=O)c2ccc(C(=O)c3ccccc3)cc2)cc1 | -10 | 12 | -8 | 2 | -14 | 22
O=C1N(Cc2cccc(Cl)c2)C[C@@H]2C[C@@H](c3ccsc3)N3CCC[C@@]123 | 11 | 34* | -12 | -1 | -30 | -6
COc1ccc(Nc2nnc(-c3ccc(O)cc3)c3ccccc23)cc1 | -5 | 59* | -6 | -1 | -24 | 5
Cc1ccc(OCCCCN2CCC(C)CC2)cc1 | -12 | 4 | -10 | 0 | -7 | 11
